AmpC inh no detg: blocks E. coli AmpC beta-lactamase in detergent-free assay. AmpC nitrocefin hydrolysis, absorbance 480 nm, 0.0001% Triton. Potency, µM (top dose mostly 57.1 µM), for the others: top-dose activity change, negative = inhibition, usual class: inhibitors. P00811. 0.52% of 330,000 active;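 also: plate controls were no compound for no effect and no enzyme for full effect; nearly all actives have a fitted effect of over 20% in size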
Target sequence (P00811 whole entry, looked up): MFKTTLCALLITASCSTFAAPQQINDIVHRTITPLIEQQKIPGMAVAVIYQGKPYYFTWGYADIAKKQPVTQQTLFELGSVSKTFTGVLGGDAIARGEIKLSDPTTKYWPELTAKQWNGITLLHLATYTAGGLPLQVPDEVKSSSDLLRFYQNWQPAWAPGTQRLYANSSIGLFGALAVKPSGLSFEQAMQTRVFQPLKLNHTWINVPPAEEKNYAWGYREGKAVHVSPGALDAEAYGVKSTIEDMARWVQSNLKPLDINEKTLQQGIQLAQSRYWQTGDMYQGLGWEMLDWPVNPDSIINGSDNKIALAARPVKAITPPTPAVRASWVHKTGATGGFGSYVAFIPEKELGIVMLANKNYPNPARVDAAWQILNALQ
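20 mM phosphate pH 7.0 + 0.01% (detergent screen) or 0.0001% Triton X-100; 5.3 nM AmpC reagent; cpd preinc 15 min RT; nitrocefin (800 uM stock) to start; A480 q20 s × 4 min; Activity was normalised to no-enzyme and no-compound control wells.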
Sm TGR block: S. mansoni TGR enzyme inhibition | purified TGR, DTNB reduction, TNB absorbance 405 nm | 3% of 360,000 active | Q962Y6 | Potency, µM (highest dose often 114 µM), inactives show at the top dose activity change, negative = inhibition, actives largely listed as inhibitors | AID 485364; also: % is scaled to controls: 0 for no effect and ±100 for the full control effect; nearly all actives have a fitted effect of over 60% in size
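Kinetic colorimetric format: TGR-catalysed, NADPH-driven DTNB reduction monitored via TNB absorbance. Enzyme dispensed at 20 nM; compound exposure 15 min at room temperature before reaction start.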
SARS PLP yeast: inhibitors of SARS-CoV papain-like protease in yeast; Potency, µM (series often up to 32.9 µM), for inactives: at the highest dose activity, positive = growth rescue, actives largely listed as activators; S. cerevisiae expressing SARS-CoV PLpro, growth rescue; 0.19% of 330,000 active; calls by dose curve; also: 0% is about no effect; nearly all actives have a fitted effect of over 55% in size
Pf growth 48h: P. falciparum growth inhibition at 48 hours (one generation) | P. falciparum luciferase growth in erythrocytes, 48 h | Potency, µM (titrated, usually from 28.7 µM), inactives show at the highest dose activity change, negative = inhibition, most hits filed as inhibitors | 5.9% of 310,000 active | AID 504832; also: % is scaled to controls: 0 for no effect and ±100 for the full control effect
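Growth was read as firefly luciferase luminescence after a 48 h, 37 C, 5% CO2 exposure of compounds to reporter-bearing P. falciparum cultures (0.1% parasitemia, 2% hematocrit final) in Albumax-supplemented RPMI 1640.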
AmpC inh detg: inhibitors of E. coli AmpC beta-lactamase with detergent; P00811; AmpC hydrolysis of nitrocefin, absorbance 480 nm, 0.01% Triton; Potency, µM (highest dose often 114 µM), for inactives: top-dose activity change, negative = inhibition, hits mostly inhibitors; 0.041% of 370,000 active; AID 485294;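 also: 0% = no-compound wells and -100% = no-enzyme wells; nearly all actives have a fitted effect of over 25% in size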
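AmpC (5.3 nM in the dispensed reagent) in 20 mM phosphate pH 7.0 with 0.01% (detergent screen) or 0.0001% Triton X-100 was preincubated with compounds for 15 min at room temperature. Nitrocefin was then added from an 800 uM solution, and hydrolysis was followed at 480 nm.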
Pf growth 96h: inhibits malaria parasite growth, 96 h | P. falciparum luciferase reporter growth, 96 h | Potency, µM (series often up to 28.7 µM), for inactives: at the top dose activity change, negative = inhibition, hits mostly inhibitors | 6.9% of 320,000 active | AID 504834; also: % is scaled to controls: 0 for no effect and ±100 for the full control effect
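Two parasite generations (96 h, 37 C, 5% CO2) of compound exposure in infected erythrocytes (0.05% parasitemia, 2% hematocrit). Luciferase-reporter P. falciparum; decreased luminescence indicates inhibited growth, aimed at apicoplast-acting delayed death.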
Active calls of the source: *; ? = inconclusive; · = not tested or not shown; [ ] = remark or other dose. In the library only some 12% were active in any assay of this set; here they are far more common. Unless noted, calls follow the shape of the dose curve; as a rule, active = well fitted curve in the direction sought with a large enough effect; inconclusive = small, poorly fitted or top-dose-only effect, or another doubt; inactive = no such curve, though single readings can be large; an effect the other way counts as inactive or inconclusive. Potency is read from the fitted curve at half-maximal effect.

SMILES	AmpC inh no detg	Sm TGR block	SARS PLP yeast	Pf growth 48h	AmpC inh detg	Pf growth 96h
CCOC(=O)N1CCN(c2cc(=O)n(-c3cccc(C)c3)c(=O)[nH]2)CC1	-8.1%	?	6.6%	1.2%	3.6%	0.2%
COc1ccccc1C(=O)NCC(=O)N/N=C(\C)Cc1ccccc1	-37.2%	4.0%	6.3%	3.5%	-11.0%	55.0%
Cc1ccc(C(=O)Nc2ccccc2C(=O)NCc2cccnc2)cc1	-9.2%	0.3%	-2.0%	?	-8.4%	10.4µM*
Cc1cccc(S(=O)(=O)N2CCCc3ccccc32)c1	-25.2%	38.2%	-7.0%	-45.5%	1.5%	0.0%
CN1c2ccccc2-c2nc3ccccc3n2C1c1cccs1 (stereo not drawn)	-36.9%	1.3%	-31.9%	8.28µM*	0.7%	1.65µM*
COc1ccc(S(=O)(=O)CC(=O)c2cc(C)c(O)c(C)c2)cc1	-51.3%	28.2µM*	1.5%	-4.8%	-5.3%	-14.6%
N#Cc1ccc(NC(=O)C2=COCCO2)cc1	-6.0%	89.1µM*	-5.0%	120.4%	4.5%	172.6%
CN(C)S(=O)(=O)c1ccc2c(c1)N(CC(=O)N1CCN(c3ccccc3F)CC1)CCS2	·	-3.0%	·	·	-6.9%	·
COc1cc(C2CC(=O)NC(SCC(=O)Nc3ccccc3C)=C2C#N)ccc1O (stereo not drawn)	-28.4%	-34.3%	2.1%	6.4%	-15.0%	57.0%
CC(C)(C)OC(=O)NCc1ccc(NC(=O)c2nc[nH]c2C(=O)N[C@@H](Cc2ccccc2)C(=O)OC(C)(C)C)cc1	86.0%	12.0%	-0.4%	2.33µM*	3.7%	8.28µM*
CC(=O)c1ccc2noc(-c3cccc(C)c3)c2c1	-4.1%	17.8µM*	-1.1%	?	?	14.3%
Cc1nc2ncnn2c(C)c1CCC(=O)N1CCOCC1	-7.4%	-19.9%	5.2%	7.0%	-8.8%	·
Cc1cc(NCCCN2CCOCC2)n2nc(C)c(-c3ccc(F)cc3)c2n1	166.5%	1.7%	-11.5%	7.38µM*	2.0%	-13.0%
CC1(C)CC(=O)C(C(C2=C(O)CC(C)(C)CC2=O)c2cccc(O)c2)C(=O)C1 (stereo not drawn)	-0.1%	?	-1.0%	?	?	-5.6%
CC(=O)c1ccc(N2CCN(c3ccnc4cc(Cl)ccc34)CC2)cc1	-2.1%	-15.7%	?	10.4µM*	6.9%	6.57µM*
CCOC(=O)c1c(C)[nH]c(C)c1S(=O)(=O)N1CCC(C(=O)NCc2ccccc2Cl)CC1	·	-9.2%	·	·	-0.1%	·
COc1ccc(N2CCN(C(=O)CCCSc3nc4ccccc4[nH]3)CC2)cc1	35.3%	0.4%	-8.9%	·	-17.1%	9.28µM*
Cn1c(O)c(C(c2ccncc2)c2c(O)n(C)c(=S)n(C)c2=O)c(=O)n(C)c1=S	-19.4%	15.8µM*	3.7%	16.9%	-7.4%	·
COc1ccc2[nH]c(=O)c(CNc3cc(C)ccc3C)cc2c1	-11.2%	-0.7%	0.4%	-16.9%	-0.5%	-1.6%
CCc1nn(CC(=O)NCc2cccc(OC)c2OC)c(=O)c2cc3occc3n12	·	5.7%	·	·	6.4%	·
O=C(NNC(=O)c1csc(-c2cccnc2)n1)c1ccccc1	-13.3%	2.2%	0.0%	?	-6.4%	10.4µM*
CN(C)CCCN1C(=O)C(=O)/C(=C(/O)c2ccccc2)C1c1ccccn1 (stereo not drawn)	-11.5%	-19.5%	8.7%	1.7%	?	-18.3%
CCCCCn1c(=N)n(CC(O)COc2cccc(C)c2)c2ccccc21 (stereo not drawn)	·	1.1%	·	·	15.3%	·
Cc1ncc([N+](=O)[O-])n1CC(=O)Nc1ccc(F)cc1	-7.7%	7.6%	1.7%	-2.6%[0.00184 µM]	-3.1%	?
COc1cccc(NS(=O)(=O)c2ccc3c(c2)C2C=CCC2C(c2ccc(C(=O)O)cc2)N3)c1 (stereo not drawn)	-6.2%	?	14.3%	-12.9%	-14.8%	11.5%
SMILES	AmpC inh no detg	Sm TGR block	SARS PLP yeast	Pf growth 48h	AmpC inh detg	Pf growth 96h
COc1ccc(S(=O)(=O)N2CCOCC2)cc1NC(=O)c1c(-c2ccccc2)noc1C	68.2%	0.6%	-6.0%	?	-0.3%	10.4µM*
OCCCCNCc1ccc(OCc2ccc(Cl)cc2)cc1	30.6%	0.7%	-4.9%	?	-13.5%	14.7µM*
Cc1ccc(-c2csc3ncn(CC(=O)NCC(c4ccco4)N4CCCC4)c(=O)c23)cc1 (stereo not drawn)	97.5%	-31.4%	6.1%	-69.8%	7.5%	?
CCOc1ccc(CCNC(=O)c2nn(-c3ccc(OC)cc3)c(=O)c3c2c2ccccc2n3C)cc1OCC	·	9.4%	·	·	0.1%	·
CCN(CC)S(=O)(=O)c1ccc(N2CCOCC2)c(NC(=O)COc2ccccc2C#N)c1	76.5%	0.0%	-0.1%	11.7µM*	-0.7%	?
CN1CCN(C=Nc2nc3ccccc3nc2N2CCCC2)CC1	-0.7%[2.29 µM]	31.6µM*	-0.2%	-8.2%	-9.5%	7.1%
Cc1ccc2c(CN3CCN(S(=O)(=O)/C=C/c4ccccc4)CC3)cc(=O)oc2c1	-22.5%	-2.8%	16.6%	?	?	9.28µM*
O=C(COc1cc(Cl)c(Cl)cc1Cl)N1CCN(c2ccccn2)CC1	-7.9%	11.0%	0.8%	6.0%[5.75 µM]	-8.9%	-2.7%
O=C(CNC(=S)N(Cc1ccccc1F)C1CCCCC1)NCCN1CCOCC1	173.1%	8.7%	-2.7%	-2.9%	-0.7%	-23.5%
CCCCOc1ccc(C2=NC(c3ccncc3)=Nc3ccc(OCC)cc3N2)cc1	·	-3.8%	·	·	19.8%	·
O=C(COc1cc(F)ccc1[N+](=O)[O-])Nc1ccc(N2CCOCC2)cc1	-24.9%	44.7µM*	2.8%	?	-7.2%	?
CCCCCCN1N=C(C)C(C(=O)c2ccc(Cl)cc2)C1=O (stereo not drawn)	-26.0%	10.5%	23.1%	12.0%	?	32.7%
CCCCN(CC)CCNC(=O)c1c(C)oc2ncnc(N3CCOCC3)c12	·	-8.1%	·	·	2.2%	·
CCOC(=O)c1ccc(N2C(=O)c3n[nH]c(-c4ccco4)c3C2c2cccc(O)c2)cc1 (stereo not drawn)	·	15.3%	·	·	-0.8%	·
CCCCN(C(=O)C(C)Oc1ccc(Br)cc1)c1c(N)n(CC(C)C)c(=O)[nH]c1=O (stereo not drawn)	-6.2%	-11.9%	-0.3%	?	?	?
CC(C)(C)NC(=O)CN(C(=O)CNC(=O)c1cccs1)c1ccc2c(c1)OCCO2	?	-0.3%	3.6%	?	-2.1%	?
CC(Nc1ccc(F)cc1)=[N+](C)CCNS(=O)(=O)c1ccc(Cl)cc1	-16.1%	?	18.3%	-27.2%	-13.6%	2.1%
N#CC1=C(N)Oc2cc(O)ccc2C1c1cccs1 (stereo not drawn)	-14.9%	-30.8%	7.0%	·	-0.6%	·
CCOC(=O)c1ccc(N2C(=O)CC(N(Cc3ccc4c(c3)OCO4)C(=O)Nc3ccccc3)C2=O)cc1 (stereo not drawn)	7.6%	0.0%	24.2%	·	?	9.28µM*
